PubChem BioAssay (NCI)
Compounds without any hit were thinned out: in the full panel of roughly 79,000, 15% have a hit. Values without a mark were called inactive. Activity calls are given as the source filed them. No stated cut-off is given here; in the data, active means growth inhibition above about 70%; inactive means the rest.

How the values were obtained:
[1] = NCI Yeast Anticancer Drug Screen. Data for the rad50 strain (AID 155);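 further: 0% = growth of vehicle-only cultures of the same strain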; details: S. cerevisiae rad50 strain growth inhibition, active compounds read high
Outline: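 Relative growth inhibition (compound vs vehicle) was measured in yeast with a defined repair-gene alteration.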

[2] = NCI Yeast Anticancer Drug Screen. Data for the mec2-1 strain (AID 157); details: S. cerevisiae mec2-1 strain, active compounds read high
Outline: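 Vehicle-treated cultures served as reference for growth inhibition of compound-exposed mec2-1 yeast.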

[3] = NCI Yeast Anticancer Drug Screen. Data for the sgs1 mgt1 strain (AID 161);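 further: 0% = growth of cultures given vehicle only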; details: S. cerevisiae sgs1 mgt1 strain, active compounds read high
Outline: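 Test agents were incubated with a DNA-repair-mutant yeast strain. Growth was then read and compared against vehicle-treated controls.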

[4] = NCI Yeast Anticancer Drug Screen. Data for the cln2 rad14 strain (AID 165);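 further: 0% = growth equal to vehicle treated cultures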; details: S. cerevisiae cln2 rad14 strain, active compounds read high
Outline: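 Each compound was tested on cln2 rad14 yeast. Inhibition of growth was calculated against vehicle-exposed controls.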

[5] = NCI Yeast Anticancer Drug Screen. Data for the bub3 strain (AID 167); details: S. cerevisiae bub3 mutant strain, active compounds read high
Outline: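 Screening used yeast with an engineered genetic alteration affecting cell cycle control. Compound-exposed cultures were compared with vehicle cultures, and reduced growth was taken as inhibition.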

[6] = NCI Yeast Anticancer Drug Screen. Data for the mlh1 rad18 strain (AID 175); details: S. cerevisiae mlh1 rad18 strain growth inhibition, active compounds read high
Outline: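 Vehicle-treated cultures served as the reference for growth inhibition in a yeast strain carrying DNA damage repair alterations exposed to each compound.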

[7] = at 5.0 µM (retest, dose inferred, filed as 0.5)
[8] = at 50.0 µM (retest, dose inferred, filed as 5.0)

| Compound | growth inhibition [1, 7] | growth inhibition [1, 8] | growth inhibition ([1]; at 50.0 µM) | growth inhibition [2, 7] | growth inhibition [2, 8] | growth inhibition ([2]; at 50.0 µM) | growth inhibition [3, 7] | growth inhibition [3, 8] | growth inhibition ([3]; at 50.0 µM) | growth inhibition [4, 7] | growth inhibition [4, 8] | growth inhibition ([4]; at 50.0 µM) | growth inhibition [5, 7] | growth inhibition [5, 8] | growth inhibition ([5]; at 50.0 µM) | growth inhibition [6, 7] | growth inhibition [6, 8] | growth inhibition ([6]; at 50.0 µM) |
| --- | --- | --- | --- | --- | --- | --- | --- | --- | --- | --- | --- | --- | --- | --- | --- | --- | --- | --- |
| C[C@@H]1CCC([C@@H](C)[C@H]2CC[C@H]3[C@@H]4CC[C@H]5C[C@@H](O)CC[C@]5(C)[C@H]4CC[C@]23C)=NC1 | 73% (active) | 98% (active) | 87.5% (active) | 60% | 98% (active) | 89% (active) | 90% (active) | 99% (active) | 91.6% (active) | 60% | 98% (active) | 88.7% (active) | 84% (active) | 98% (active) | 88.5% (active) | 95% (active) | 98% (active) | 89% (active) |
| COc1cccc(N=N/C(=N\NC(=O)c2cc(Br)ccc2O)c2ccc(N(CCC#N)CCC#N)cc2OC)c1 | 17% | 30% | 72% (active) | 22% | 35% | 48.9% | -8% | 34% | 34.5% | 0% | 19% | 20.9% | -2% | 42% | 39.4% | 26% | 43% | 76.2% (active) |
| NNc1cccc([N+](=O)[O-])c1 | 12% | 68% | 76.8% (active) | 0% | 71% (active) | 84.2% (active) | 10% | 50% | 57.2% | 24% | 67% | 72.6% (active) | -6% | 94% (active) | 81.8% (active) | 11% | 94% (active) | 78% (active) |
| C=C1C(=O)OC2CC3(C)CCCC(C)C3=CC12 (centres undefined) | 18% | 27% | 49.5% | 10% | 56% | 46.9% | 15% | 49% | 80% (active) | 7% | 25% | 16.2% | 14% | 63% | 78.8% (active) | 14% | 41% | 25% |
| CCc1cccc(CC)c1N1C(=O)C=CC1=O | 45% | 78% (active) | 92.7% (active) | 45% | 89% (active) | 94.2% (active) | 99% (active) | 100% (active) | 94% (active) | 88% (active) | 99% (active) | 92.1% (active) | 100% (active) | 100% (active) | 92.6% (active) | 38% | 87% (active) | 93.3% (active) |
| Nc1nc(-c2ccccc2)nc(N)c1N=O | 50% | 99% (active) | 87.4% (active) | 63% | 98% (active) | 89.5% (active) | 50% | 99% (active) | 91.5% (active) | 52% | 100% (active) | 77% (active) | 82% (active) | 97% (active) | 89.2% (active) | 49% | 67% | 88.5% (active) |
| CCOC(=O)c1c(C)[nH]c2ccc(O)cc12 | 6% | 15% | 98.3% (active) | 1% | -3% | 96% (active) | -13% | 20% | 97% (active) | -12% | -10% | 94.3% (active) | -24% | 5% | 97.3% (active) | -6% | 50% | 96.9% (active) |
| Cc1cc(C(=O)c2ccc(Cl)cc2)ccc1O | 0% | 4% | 72.4% (active) | -4% | -2% | 57.5% | 0% | 4% | 85.9% (active) | -6% | -9% | 46% | -3% | 0% | 24.8% | -1% | -2% | 70.5% (active) |
| Clc1ccc(-n2ncc3c(NCCCN4CCOCC4)ncnc32)cc1 | 3% | 82% (active) | 56% | 6% | 70% (active) | 62.1% | 1% | 81% (active) | 82.8% (active) | 19% | 62% | 35.4% | 16% | 77% (active) | 47.4% | 9% | 79% (active) | 75.6% (active) |
| Oc1c(Cl)cc(Cl)cc1C=NCC1CCC(CN=Cc2cc(Cl)cc(Cl)c2O)CC1 (centres undefined) | 60% | 86% (active) | 87.5% (active) | 41% | 92% (active) | 91% (active) | 67% | 96% (active) | 90.3% (active) | 39% | 58% | 80.1% (active) | 73% (active) | 94% (active) | 88.4% (active) | 72% (active) | 97% (active) | 85.8% (active) |
| O=C(/C=C/C(Cl)(Cl)Cl)Nc1ccc(Cl)cc1 | -6% | 16% | 71.8% (active) | 42% | 21% | 85% (active) | -4% | 43% | 81% (active) | 25% | 8% | 77.5% (active) | 9% | 3% | 75.9% (active) | 18% | 64% | 85% (active) |
| O=C(Cc1ccccc1)C(F)(F)F | 10% | 70% (active) | -8.45% | 3% | 15% | 1.95% | 4% | 20% | 42.2% | 4% | 2% | -15.6% | 2% | 19% | -7.95% | 0% | 18% | 58.8% |
| O=C1C=CC(=O)N1c1cccc2c1CCCC2 | 99% (active) | 99% (active) | 91.9% (active) | 100% (active) | 100% (active) | 93.8% (active) | 100% (active) | 99% (active) | 94.7% (active) | 99% (active) | 99% (active) | 93.5% (active) | 100% (active) | 99% (active) | 93.6% (active) | 99% (active) | 99% (active) | 93.1% (active) |
| O=C(Cc1nc2cc(Cl)c(Cl)cc2nc1CC(=O)c1ccccc1)c1ccccc1 | -7% | 93% (active) | 96.4% (active) | -9% | 76% (active) | 96.8% (active) | -9% | 84% (active) | 96.8% (active) | 7% | 74% (active) | 94.8% (active) | -4% | 90% (active) | 96.5% (active) | -9% | 93% (active) | 96% (active) |
| CCCCCCCCC(=O)OCCCC(CCC(CCC1CCCO1)OC(=O)CCCCCCCC)OC(=O)CCCCCCCC (centres undefined) | -19% | 10% | 82.3% (active) | 3% | 12% | 37% | -12% | 33% | 42.4% | -17% | 31% | 14.3% | -7% | 12% | 29.8% | -2% | 23% | 62.4% |
| CCOC(=O)C1=C(C(=O)c2ccccc2)C(c2cccc([N+](=O)[O-])c2)C(C(=O)c2ccccc2)=C(C(=O)OCC)N1 | -3% | 60% | 56.2% | 5% | 33% | 25.6% | 21% | 36% | 25.6% | -9% | 27% | 17% | -7% | 63% | 38.5% | -28% | 42% | 67.7% |
| COC(=O)c1cc([N+](=O)[O-])cc([N+](=O)[O-])c1Cl | 99% (active) | 99% (active) | 91.2% (active) | 99% (active) | 99% (active) | 93.2% (active) | 100% (active) | 99% (active) | 93.7% (active) | 77% (active) | 99% (active) | 92.4% (active) | 99% (active) | 99% (active) | 92.8% (active) | 100% (active) | 99% (active) | 92.2% (active) |
| Oc1ccc(Cl)cc1C(c1cc(Cl)ccc1O)C(Cl)(Cl)Cl | 99% (active) | 99% (active) | 99.5% (active) | 99% (active) | 99% (active) | 99.6% (active) | 100% (active) | 100% (active) | 99.4% (active) | 99% (active) | 99% (active) | 99.1% (active) | 100% (active) | 99% (active) | 99.5% (active) | 99% (active) | 99% (active) | 99.2% (active) |
